From PubChem BioAssay
TDP1 block – inhibitors of human tyrosyl-DNA phosphodiesterase TDP1. Q9NUW8. recombinant TDP1, AlphaScreen DNA substrate cleavage. Potency, µM (titrated, usually from 130 µM), inactives show at the top dose activity change, negative = inhibition, hits mostly inhibitors. 0.28% of 350,000 active; note: nearly all actives have a fitted effect of over 40% in size
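Here, a 5' biotin and 3' phosphotyrosine-FITC DNA oligonucleotide reports Tdp1 activity: intact substrate bridges AlphaScreen beads, while cleavage leaves a 3' phosphate and drops signal. All incubations at room temperature.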
VDR inh – blocks the human vitamin D receptor. VDR-SRC2-3 peptide fluorescence polarization, 2 h. Potency, µM, for inactives: max response, negative = inhibition, most hits filed as inhibitors. 0.93% of 400,000 active. AID 504847
Target sequence (P11473 whole entry, looked up): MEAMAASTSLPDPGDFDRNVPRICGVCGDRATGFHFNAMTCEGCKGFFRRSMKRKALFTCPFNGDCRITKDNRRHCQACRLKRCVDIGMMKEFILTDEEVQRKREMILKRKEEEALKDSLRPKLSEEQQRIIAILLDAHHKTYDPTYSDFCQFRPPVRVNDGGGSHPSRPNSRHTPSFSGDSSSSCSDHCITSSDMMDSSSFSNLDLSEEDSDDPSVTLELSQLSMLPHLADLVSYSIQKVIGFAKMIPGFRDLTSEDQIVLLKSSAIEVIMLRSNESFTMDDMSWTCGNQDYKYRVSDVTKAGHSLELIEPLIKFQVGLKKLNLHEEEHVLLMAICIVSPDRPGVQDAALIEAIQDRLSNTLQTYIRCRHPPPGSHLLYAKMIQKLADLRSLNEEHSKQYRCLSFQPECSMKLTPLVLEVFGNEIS
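Two reagent solutions held at 4 deg C in the dark were dispensed, compounds pinned at 23 nl, and the mixture incubated 2 h at room temperature. Read-out: fluorescence polarization of VDR–SRC2-3 peptide binding.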
GCN5L2 inh – blocks human GCN5L2 histone acetyltransferase; AID 504327; GCN5L2 HAT assay, ThioGlo1 CoA-SH fluorescence; 0.21% of 390,000 active; Potency, µM (doses to about 58.9 µM), for the others: top-dose activity change, negative = inhibition, hits mostly inhibitors; Q92830
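Free CoA generated was detected with ThioGlo1 (50uM) fluorescence at Ex340nm/Em540nm, read immediately and after 20 min at room temperature. Enzyme, 20 nM in HEPES pH 7.5 buffer, saw compounds 15 min before adding 75uM H3(1-25) peptide and 70uM acetyl-CoA.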
DT40 TDP1 no CPT – qHTS for Inhibitors of human tyrosyl-DNA phosphodiesterase 1 (TDP1): qHTS in cells in absence of CPT; AID 686978, 2013; Potency, µM (doses to about 46.2 µM), inactives show at the highest dose activity change, negative = growth inhibition, most hits filed as inhibitors; DT40 Tdp1-/- hTDP1 cells, no CPT, ATP luminescence, 48 h; 15% of 420,000 active; note: nearly all actives have a fitted effect of over 55% in size
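Chicken DT40 Tdp1-/- cells stably complemented with human TDP1 were seeded at 400 cells/well with DMSO in place of 20 nM camptothecin. After compound pinning, cells grew at least 48 hr at 37 °C; viability read by CellTiter-Glo luminescence.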
TDP1 cell CPT – DT40-hTDP1 cell growth loss with CPT | chicken DT40 Tdp1-/-;hTDP1 cells + 20 nM CPT, ATP luminescence, 48 h | Potency, µM (doses to about 46.2 µM), for inactives: at the highest dose activity change, negative = growth inhibition, usual class: inhibitors | 12% of 420,000 active | AID 686979; note: nearly all actives have a fitted effect of over 55% in size
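Cell growth measured by CellTiter-Glo luminescence after a minimum 48 h, 37 C compound exposure with 20 nM CPT in Tdp1-knockout DT40 cells stably expressing hTDP1, seeded 400/well; qHTS titration format.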
PLK1 PBD block – inhibitors of human PLK1 polo-box domain binding. P53350. Plk1 PBD binding of FITC phosphopeptide, fluorescence polarization. Potency, µM, inactives show max response, negative = inhibition, hits mostly inhibitors. 2.8% of 360,000 active; note: series mostly up to about 57 µM; nearly all actives have a fitted effect of over 65% in size
Starred values were filed as active, the others as inactive; ? = inconclusive; . = not tested or not shown; ! = not confirmed by another sample; [ ] = dose if it differs, or a comment. This is a sample that favours compounds with a hit; in the whole collection about 18% have one here. Calls come from the whole dose curve; as a rule, active = well fitted curve in the direction sought with a large enough effect; inconclusive = small, poorly fitted or top-dose-only effect, or another doubt; inactive = no such curve, though single readings can be large; an effect the other way counts as inactive or inconclusive. % is set by controls: 0 for no effect and ±100 for the full control effect; potency is the fitted concentration of half-maximal effect.

SMILES	TDP1 block	VDR inh	GCN5L2 inh	DT40 TDP1 no CPT	TDP1 cell CPT	PLK1 PBD block
COc1ccc(CNCC(O)(c2ccccc2)c2ccccc2)cc1OC	2.9%	-5.9%	-3.4%	13µM*	-72.7%	-11.9%
CCn1c(CSc2nc(C)cs2)nc2cc(S(=O)(=O)N(C)C)ccc21	7.8%	5.5%	-5.7%	-24.9%	-4.9%	26.7µM*
O=C(c1ccncc1)N1CCC2(CCC(CNC(=O)C3(N4CCOCC4)CCCCC3)O2)CC1 (stereo not given)	.	.	.	-4.8%	5.3%[9.04 µM]	.
COC(=O)C1(Cc2cc(-c3ccc(Cl)cc3)no2)CCN(C(=O)OC(C)(C)C)CC1	.	-4.5%	-6.8%	18.4µM*	?	-7.6%
CCOC(=O)C1(Cc2ccccc2C(F)(F)F)CCN(Cc2ccon2)CC1	5.6%	-16.3%	-1.2%	14.6µM*	?	2.6%
CCOC(=O)c1c(C)[nH]c(C)c1C(=O)COC(=O)CNC(=O)c1ccc(OCC)cc1	6.2%	-8.5%	-17.1%	-17.9%	-10.1%	29.9µM*
Cc1ncsc1CCOC(=O)C1C2CC3CC(C2)CC1C3 (stereo not given)	-1.2%	-13.6%	-4.8%	23.1µM*	?	-5.0%
Cc1ccc2c(c1)C(c1ccc(F)cc1)N(C(=O)c1ccc(S(=O)(=O)N3CCCCC3)cc1)CC(=O)N2 (stereo not given)	8.8%	14.7%	-2.7%	?	18.4µM*	.
Cc1cccc(N2CCN(C(=O)c3cccc(S(=O)(=O)N4CCOCC4)c3)CC2)c1C	0.2%	-10.1%	0.9%	?	?	-5.6%
CCOC(=O)c1sc(NC(=O)C(CC)Sc2nnc3c4ccccc4n(CC)c3n2)nc1C (stereo not given)	.	-18.2%	0.6%	?	6.51µM*	-0.7%
Cc1ccc(NC(=O)N[C@H](C(=O)O)C(C)C)c(C)c1	1.4%	0.6%	0.8%	?	-28.6%	-8.5%
COCCOc1ccc(C(F)(F)F)cc1Nc1nc2ccccc2o1	-3.1%	?	-13.9%	?	?	6.7µM*
CCN(CC)CCCN=Cc1c(O)n(-c2c(C)cccc2C)c(=O)c2ccccc12	.	5.2%	-6.1%	?	?	-9.1%
O=C(O)CC/C(=N/NC(=O)c1ccc(-c2ccccc2)cc1)c1ccccc1	4.9%	-1.8%	-0.3%	3.4%	10.7%	-12.3%
COc1ccc(C2=Nc3ccccc3N(C(=O)Cc3cc(OC)cc(OC)c3)C2C(=O)NC(C)C)cc1 (stereo not given)	.	.	.	-21.1%	?	-16.0%
Cc1oc(-c2ccc(C(=O)NCc3ccc(Cl)cc3)cc2)nc1CS(=O)(=O)c1ccccc1	2.8%	8.9%	-13.6%	?	?	.
CCOc1ccc(NC(=O)Cn2c(=O)n(CCc3ccccc3)c(=O)c3c4c(sc32)CN(C(C)=O)CC4)cc1	5.9%	-3.8%	-2.4%	?	?	.
Cc1ccccc1-n1c(C)nnc1SC(C)C(=O)NCc1ccco1 (stereo not given)	.	.	.	-3.2%	-20.6%	.
Cc1ccccc1-n1c(O)c(C=NC2CCS(=O)(=O)C2)c2ccccc2c1=O (stereo not given)	.	-14.9%	-6.5%	?	-29.4%	3.1%
N#CCCn1cc(C(N)=O)c(-c2ccc3ccccc3c2)n1	.	-22.8%	-2.8%	?	?	26.7µM*
C[C@@H]1CCCCO[C@@H](CN(C)Cc2ccc(Cl)c(Cl)c2)[C@@H](C)CN([C@H](C)CO)C(=O)c2cc(NC(=O)CCC(F)(F)F)ccc2O1	.	.	.	10.3µM*	8.2µM*	-11.5%
Cc1cccc(C)c1NC(=O)C1(C)CCC(=O)N1C1CC1 (stereo not given)	.	.	.	7.8%	-2.1%	-1.7%
Cc1ccc(-c2nc(SC(C)C(=O)N3CCOCC3)n[nH]2)cc1 (stereo not given)	6.1%	-8.7%	0.5%	7.4%	-1.8%	2.0%
CCc1ccc2oc(C(=O)N(Cc3ccc(N(C)C)cc3)Cc3ccco3)c(C)c2c1	14.7%	3.9%	-4.1%	16.4µM*	0.731µM*	.
CCN(C(=O)CN1C(=O)NC2(CCCC2)C1=O)c1nc2c(C)cccc2s1	.	.	.	13µM*	?	2.1%
SMILES	TDP1 block	VDR inh	GCN5L2 inh	DT40 TDP1 no CPT	TDP1 cell CPT	PLK1 PBD block
COc1cccc(-c2ccnc(-n3ncc(C(=O)NCC4(N5CCCCC5)CCCC4)c3C)n2)c1	.	.	.	-17.3%	10.2%[9.04 µM]	.
Fc1ccc(-c2nc3ccc(Cl)cn3c2Cc2cccc(F)c2)cc1	.	.	.	23.1µM*	?	-6.0%
O=C(COc1ccc(Cl)cc1)OCCNC12CC3CC(CC(C3)C1)C2	5.7%	-0.8%	2.1%	-12.1%	11.9%	.
CN(C)CC(O)COC(c1ccccc1)c1ccccc1 (stereo not given)	0.0%	5.4%	-0.2%	-11.4%	-9.3%	-15.0%
COc1ccc(S(=O)(=O)N2CCN(C(=O)CCSc3ccccc3)CC2)cc1	1.6%	-3.9%	-1.2%	?	11.6µM*	-5.2%
CN1CCN(c2ccc(S(=O)(=O)N3CCOCC3)cc2NC(=O)CC(C)(C)C)CC1	0.5%	13.1%	2.7%	2.9%	?	-14.2%
Cc1cc(C)c(C)c(S(=O)(=O)N2CCC(C(=O)NNC(=O)c3ccccc3O)CC2)c1C	0.0%	8.5%	-7.1%	16.4µM*	?	-11.6%
CC(C)c1nc(Nc2nc3ccccc3o2)nc2c1CCCC2	2.6%	.	.	.	.	.
COCC(C)n1c(C)cc(C(=O)CN2C(=O)NC3(CCCCC3C)C2=O)c1C (stereo not given)	4.2%	-2.8%	-3.3%	20.6µM*	?	0.1%
COCCn1cnc2c(c1=O)c1nc3ccccc3nc1n2/N=C/c1ccc(OC)c(OC)c1	-1.3%	-2.4%	-5.1%	16.4µM*	18.4µM*	-3.4%
COc1ccc2cc(CNCc3nonc3C)c(N3CCCC(CO)C3)nc2c1 (stereo not given)	.	.	.	-13.0%	15.1%[9.04 µM]	.
CN(C)N1C(N)=C(C#N)C(c2ccccc2)C2=C1CC(C)(C)CC2=O (stereo not given)	.	?	-13.8%	-12.8%	-0.3%	-8.8%
COc1ccc(/C=C/C(=O)Nc2ccc(NC(C)=O)cc2)cc1S(=O)(=O)N1CCOCC1	-4.3%	-15.1%	2.2%	?	?	29.9µM*
OC(c1cc(-c2ccc(Cl)cc2)nc2ccccc12)C1CCCCN1 (stereo not given)	2.5%	-6.2%	-4.5%	25.9µM*	23.1µM*	-12.4%
Cc1ccc(NC(=O)c2ccc(C(C)(C)C)cc2)cc1-n1cnnn1	-2.8%	12.9%	-0.5%	29.1µM*	?	-2.4%
CC(C)N(C(=O)c1nn(C)c2c1CSc1ccccc1-2)C1CCCCC1	1.2%	-5.5%	-16.5%	10.3µM*	20.6µM*	-10.0%
COc1ccc(C(=O)Oc2c(Sc3ccc(C)cc3)c(C)nn2C(C)(C)C)cc1OC	2.9%	-22.5%	-5.2%	20.6µM*	?	.
CCc1ccc(NC(=O)C2CCN(S(=O)(=O)c3cccc(-c4noc(C)n4)c3)CC2)cc1	-0.5%	4.1%	-0.6%	14.6µM*	20.6µM*	.
COc1ccc2nc3c(cc2c1)c(NC(=O)c1cccs1)nn3CC(C)C	.	12.7%	-10.5%	?	?	-2.8%
